This is part of a sample that, as a whole, favours compounds with a hit. Of some 83,000 tested, about 20% had one in any assay.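 Cells were grown in 96-well plates and exposed to the test compound at a single concentration for 48 hours; results are reported as percent growth, with values below 10 considered active.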 Unmarked numbers belong to inactive results. Calls of active or inactive are those of the source.
System: UACC-257 melanoma
Assay: NCI-60 one-dose screen, 48 h (100 = growth as untreated, 0 = no growth, -100 = all killed)
Settings: 10 µM unless noted

| SMILES | growth |
| --- | --- |
| O=C(CSc1nccc(=O)[nH]1)Nc1ccc(-c2nc3ccccc3[nH]2)cc1 | 108% |
| N[C@@H](Cc1cn(-c2ccnc3ccccc23)nn1)C(=O)O | 106% |
| CCOC(=O)c1c(Nc2ccccc2)nn2c(N)c(C#N)c(-c3ccc(F)cc3)nc12 | 101% |
| O=C(N/N=C/c1ccc([N+](=O)[O-])o1)c1[nH]c2ccc(Br)cc2c1-c1ccccc1 | 37.5% |
| CN(C)CCCNc1c2ccc(Cl)cc2nc2c1oc1ccc(Cl)cc12 | 94.5% |
| Cc1c(NC(=O)CSc2nc3sc4c(c3c(=O)n2-c2ccc(Cl)cc2)CCCC4)c(=O)n(-c2ccccc2)n1C | 102% |
| CC(C)(C)Nc1nc2c(OCCc3ccccc3)cccn2c1-c1ccc(Cl)cc1 | 16.7% |
| CN(C)CCCNc1c2ccc(Cl)cc2nc2c1oc1ccccc12 | 32% |
| COc1ccccc1C(=O)CSc1nc(Nc2ccc(S(N)(=O)=O)cc2)c2ccccc2n1 | 111% |
| COc1ccccc1/C=C/C=N/NC1=NC2C(S1)N(C)C(=O)N2C (stereo not drawn) | 78.8% |
| COc1cccc(N2CCN(c3ncnc4c3[nH]c3ccc(F)cc34)C[C@@H]2C)c1 | -27.6% (active) |
| O=C(CSc1nnc(-c2ccc3nc(-c4ccc(Cl)cc4)[nH]c3c2)o1)Nc1ccc(C(=O)/C=C/c2ccc(Cl)cc2)cc1 | 107% |
| Cc1nc2cnc(N)c(C#Cc3cncc(C(=O)Nc4ccc(Cl)c(C(F)(F)F)c4)c3)c2nc1C | 77.7% |
| Cc1ccc(C(=O)Nc2cccc(C(F)(F)F)c2)cc1Nc1nc(-c2cnccn2)nc2c1cnn2C | 26.1% |
| CC(=O)Oc1ccccc1C(=O)Nc1cc(C(C)C)ccc1C | -9.44% (active) |
| COc1ccc(/C=N/NC(=O)c2[nH]c3ccc(Br)cc3c2-c2ccccc2)s1 | 47% |
| O=C(CN1C(=O)/C(=C/c2ccccc2)SC1=S)N1CCOCC1 | 95.8% |
| COc1ccc(-c2nc3ccc(-c4nnc(SCC(=O)Nc5ccc(C(=O)/C=C/c6ccc(Cl)cc6)cc5)o4)cc3[nH]2)cc1OC | 112% |
| CN1C(=S)N(C)C2C1NN=C1SC(c3ccccc3)=CC(=O)N12 (stereo not drawn) | 99% |

| SMILES | growth |
| --- | --- |
| CN(C)c1ccc(/C=C2\Cc3c(F)ccc(Br)c3C2=O)cc1 | 91.3% |
| CN(C)S(=O)(=O)c1oc(-c2ccccc2)nc1C#N | 103% |
| CC(C)(C)OC(=O)N1C(=O)c2c(c3c4ccccc4[nH]c3c3ccc4ccccc4c23)C1=O | 77.2% |
| Cc1[nH]nc2ncc(C#Cc3cncc(C(=O)Nc4ccc(CN5CCN(C)CC5)c(C(F)(F)F)c4)c3)cc12 | 14.7% |
| C#Cc1nc(C2=C(C)C(=N\O)/C(=N/O)C2)cs1 | 102% |
| O=c1[nH]c2ccccc2cc1CSc1ccccc1Nc1nccc(-c2ccc(C(F)(F)F)cc2)n1 | 104% |
| COC1CCN(Cc2ccc3c(NNC(=O)c4cnccn4)nc4cc(F)ccc4n23)C1 (stereo not drawn) | -3.02% (active) |
| O=C(CN1CCOCC1)NNc1ncnc2ccccc12 | 86.3% |
| Cn1c(SCC(=O)Nc2ccc(-c3nc4ccc([N+](=O)[O-])cc4[nH]3)cc2)nc2ccccc2c1=O | 87.3% |
| O=C(CSc1nc2sc3c(c2c(=O)n1-c1ccc(Cl)cc1)CCCC3)N/N=C/c1ccc(F)cc1 | 109% |
| O=c1/c(=C\c2ccc(-c3ccccc3)o2)sc2nc(-c3ccccc3)nn12 | 106% |
| COC(=O)C1CCCN(S(=O)(=O)/N=C2\NC(=O)NC2=C(Cl)Cl)C1 (stereo not drawn) | 106% |
| Clc1ccc2c(NCCCN3CCOCC3)c3oc4ccc(Cl)cc4c3nc2c1 | 102% |
| N#Cc1nc(-c2ccccc2)oc1N1CC[C@@H](CO)C1 | 110% |
| O=C(c1ccc(O)cc1)C1[C@H](c2ccc(Cl)cc2)[C@@H](c2ccccc2)NC12C(=O)Nc1ccc(Cl)cc12 (stereo partly drawn) | 62.9% |
| COc1cccc(OC)c1-c1nnn(C)c1C(=S)N1CCN(c2ccc([N+](=O)[O-])cc2Cl)CC1 | 108% |
| CCCC(=O)NC(c1cccc(N(C)C)c1)c1cc(C)c2cccnc2c1O (stereo not drawn) | 90.6% |
| CC(=O)Oc1ccccc1C(=O)Nc1ccc(C(=O)/C=C/c2ccncc2)cc1 | 92.4% |
| C#Cc1nc(C2=C(C)C(OC(=O)CCC(=O)O)CC2)cs1 (stereo not drawn) | 102% |

From PubChem BioAssay (NCI)
